For 16 compounds, growth results are on record in PubChem BioAssay (NCI).

This is part of a sample that, as a whole, favours compounds with a hit. Of some 83,000 tested, about 20% had one in any assay.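 Results are percent growth after 48 hours of single-concentration exposure. 100 means growth as in untreated cells, lower positive values show inhibition; negative values down to -100 show cell death.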 A number with no mark means an inactive call. Active and inactive are the calls of the source. The calls were made as follows: active = growth percent below 10; inactive = the rest.

Among the test systems are T-47D breast; BT-549 breast; MDA-MB-435 melanoma; SW-620 colon; MCF7 breast; HCT-116 colon; HCC-2998 colon; KM12 colon.
Holding throughout (assay): NCI-60 one-dose screen, 48 h (100 = growth as untreated, 0 = no growth, -100 = all killed)
Conditions in all cases: 10 µM unless noted

For `CCc1ccc(-c2cn3ccnc3c(-c3ccc4ncn(Cc5ccccc5)c4c3)n2)cc1`, the growth in the assay with T-47D breast was 5.18% (active); with BT-549 breast, 84.1%; in the assay on MDA-MB-435 melanoma, 49.1%; in the assay with SW-620 colon, 81.2%; in the assay with MCF7 breast it was 42%; with HCT-116 colon, 38.8%. For the same compound, the growth in the assay on HCC-2998 colon was 74.8%; in the assay on KM12 colon, 54.3%.

Consider `NC(=NCCCOc1ccc(F)cc1)Nc1ccc(Cl)cc1`, for which the growth in the assay on T-47D breast was 18.6%; in the assay with BT-549 breast, 52.8%; in the assay with MDA-MB-435 melanoma it was 46.8%; in the assay on SW-620 colon it was 56.9%; in the assay with MCF7 breast, 7.28% (active); in the assay on HCT-116 colon, 16.5%. Moreover, in the assay with HCC-2998 colon, the growth was 40.8%.

With `Nc1nc(Nc2ccccc2SSc2ccccc2Nc2nc(N)nc(-c3cccs3)n2)nc(-c2ccsc2)n1`, the growth in the assay on T-47D breast was 56.2%; with BT-549 breast, 86%; with MDA-MB-435 melanoma, 98.1%; in the assay with SW-620 colon, 80.4%; with MCF7 breast it was 68.1%; in the assay on HCT-116 colon it was 84.9%. Besides, the growth in the assay with HCC-2998 colon was 111%.

In the case of `NS(=O)(=O)c1ccc(CCN2C(=O)C3C(C2=O)C2(Cl)C(Cl)=C(Cl)C3(Cl)C2(Cl)Cl)cc1` (configuration not stated), the growth with T-47D breast is 94.4%; with BT-549 breast it was 94.8%; in the assay on MDA-MB-435 melanoma it was 108%; in the assay with SW-620 colon, 105%; in the assay on MCF7 breast, 92.5%; in the assay with HCT-116 colon, 94%. The growth with HCC-2998 colon was 93.8%.

For the compound `CC(C)(C)c1cc(/C=N/NC(=O)c2ccccc2NC(=O)c2cccs2)c(O)c(C(C)(C)C)c1`, the growth in the assay on T-47D breast is 29.4%; in the assay with BT-549 breast, 57.4%; with MDA-MB-435 melanoma, 51.8%; with SW-620 colon it was 17.1%; in the assay with MCF7 breast it was 18.1%; in the assay on HCT-116 colon, 9.85% (active). Further, in the assay on HCC-2998 colon, the growth is 30.9%.

Regarding `C=C1C(=O)O[C@H]2[C@H]1CC/C(CNC(=O)CCc1ccc(OC)cc1)=C\CC[C@@]1(C)O[C@@H]21`, the growth was 40.8% in the assay on T-47D breast; 43.1% with BT-549 breast; 14.3% with MDA-MB-435 melanoma; 19% in the assay on SW-620 colon; 33.5% with MCF7 breast; 19.8% in the assay with HCT-116 colon. Also, the growth in the assay with HCC-2998 colon is 97.5%; with KM12 colon it was 97.4%.

As for `CCN(CC)CCCC(C)Nc1cc(O)cc2cccnc12` (configuration not stated), the growth in the assay on T-47D breast is 110%; in the assay on BT-549 breast, 105%; in the assay on MDA-MB-435 melanoma it was 106%; in the assay on SW-620 colon it was 97.2%; in the assay with MCF7 breast, 95%; in the assay on HCT-116 colon, 87.6%. In addition, the growth with HCC-2998 colon is 96.4%.

On to `CNC(=O)c1cccc(Cn2nc(C)c(NC(=O)c3ccc(COc4ccc(C(F)(F)F)cc4C)cc3)c2C)c1`, for which the growth in the assay on T-47D breast was 6.16% (active); in the assay with BT-549 breast it was 19.7%; with MDA-MB-435 melanoma, 36.2%; in the assay with SW-620 colon, 77.3%; in the assay on MCF7 breast, 21.7%; with HCT-116 colon, 29.2%. Besides, the growth in the assay with HCC-2998 colon is 68.5%.

With `O=C1c2ccccc2CCC12OC2c1cn(-c2ccccc2)nc1-c1ccc(Cl)cc1` (configuration not stated), the growth is 93.1% with T-47D breast; 126% with BT-549 breast; 100% in the assay on MDA-MB-435 melanoma; 95.6% in the assay with SW-620 colon; 87.7% with MCF7 breast; 47.4% in the assay on HCT-116 colon. The growth with HCC-2998 colon was 108%.

In the case of `Cc1nn(-c2ccccc2)c(Cl)c1/C=N\N=c1/sc2ccccc2n1C`, the growth is 93.7% in the assay with T-47D breast; 92.8% with BT-549 breast; 102% in the assay on MDA-MB-435 melanoma; 101% in the assay on SW-620 colon; 97% with MCF7 breast; 84.5% in the assay on HCT-116 colon. The figures for the growth in the assay on HCC-2998 colon and in the assay with KM12 colon were 101% and 106%, respectively.

`O=C1Nc2cc(-c3cccc([N+](=O)[O-])c3)ccc2/C1=C/c1ccc[nH]1`: the growth with T-47D breast is -10.6% (active); in the assay on BT-549 breast, 23%; with MDA-MB-435 melanoma it was 97.7%; in the assay with SW-620 colon it was 93.3%; in the assay with MCF7 breast, 16%; in the assay with HCT-116 colon, 97.9%. The growth in the assay on HCC-2998 colon was 61%; in the assay on KM12 colon, 46.7%.

As for `Cc1cc(C)c(S(=O)(=O)Oc2ccccc2[N+](=O)[O-])c(C)c1`, the growth is 38.8% with T-47D breast; 40.6% in the assay with BT-549 breast; -2.54% (active) in the assay on MDA-MB-435 melanoma; 8.04% (active) in the assay with SW-620 colon; 13.3% in the assay with MCF7 breast; 19.7% with HCT-116 colon. In addition, in the assay on HCC-2998 colon, the growth was 32.1%.

On to `C#Cc1cccc(NC(=O)Nc2cccc(NC(=O)CCl)c2)c1`, for which the growth is 27.8% [8.25 µM] in the assay with T-47D breast; -15.1% [8.25 µM] (active) with BT-549 breast; -39.8% [8.25 µM] (active) in the assay on MDA-MB-435 melanoma; -42.3% [8.25 µM] (active) in the assay on SW-620 colon; 4.65% [8.25 µM] (active) with MCF7 breast; 2.24% [8.25 µM] (active) with HCT-116 colon. Further, the growth with HCC-2998 colon was 93.6% [8.25 µM].

`Cc1ccc(/C=C(/C#N)n2nnc3cccc(F)c32)cc1`: the growth in the assay on T-47D breast was 21.9%; with BT-549 breast it was 27.1%; with MDA-MB-435 melanoma, -89.5% (active); in the assay on SW-620 colon it was 1.87% (active); in the assay with MCF7 breast it was 13.5%; in the assay on HCT-116 colon, 2.07% (active). In the assay on HCC-2998 colon, the growth is -32.1% (active).

For `Cn1cc(-c2nc(-c3c[nH]c4c(Cl)nccc34)cs2)c2cc(Br)ccc21`, the growth in the assay with T-47D breast was 39.1%; in the assay with BT-549 breast, 95.7%; in the assay with MDA-MB-435 melanoma, 79.4%; in the assay on SW-620 colon it was 98.6%; in the assay with MCF7 breast, 77.4%; in the assay on HCT-116 colon, 88.8%. In addition, the growth in the assay on HCC-2998 colon was 114%.

As to `CCCCCOc1ccc(/C=N/Nc2cc(C)nc3ccc(Cl)cc23)cc1`, the growth in the assay on T-47D breast was 68.6%; in the assay with BT-549 breast, 103%; in the assay on MDA-MB-435 melanoma, -75.6% (active); in the assay with SW-620 colon, -73.8% (active); in the assay with MCF7 breast, -73.6% (active); with HCT-116 colon, -64.5% (active). For the same compound, the growth is -67.7% (active) with HCC-2998 colon and -84.6% (active) in the assay on KM12 colon.
